# Bioassay records as filed in PubChem BioAssay.
# KDM5B inhibitor – blocks human KDM5B histone demethylase activity. Q9UGL1. KDM5B demethylase, FDH-coupled NADH fluorescence (FDH is formaldehyde dehydrogenase). Potency, µM (series often up to 57.7 µM), hits mostly inhibitors. hit rate 2.6% among 220,000. AID 1347165; active means well fitted inhibition curve with a large enough effect; further: 0% is about no effect; nearly all actives have a fitted effect of over 70% in size
#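 KDM5BΔAP (200 nM final) in 50 mM HEPES pH 7.5, 0.01% Tween-20 was preincubated 10 min at RT with compound over a concentration range. Substrate mix (H3K4me3 12.5 µM, α-KG 25 µM, Fe²⁺, ascorbate, NAD⁺, FDH) was added, and NADH fluorescence change over 30 min gave dose-response curves.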
# The depositor's hits bear a star; i = inactive; [ ] = another dose, or the depositor's remark. This is one part of a sample in which hits are shown more often than they occur. Potency means the concentration at half of the fitted maximal effect.
SMILES,KDM5B inhibitor
COc1ccc(CNC(=O)c2ccccc2OC(F)F)cc1C(=O)O,i
COc1cc(OC)c(Nc2nc3ccccc3nc2NS(=O)(=O)c2cccc(C)c2)cc1Cl,i
Cc1cc2cc(C(=O)N3CCN(c4ncccc4C#N)CC3)ccc2o1,28µM*
Cc1c(-c2ccccc2)oc2c(C(=O)OCC(=O)Nc3ccccc3F)cccc2c1=O,i
COc1ccc2cc(C(=O)N3CCC(C(=O)N4CCCC4)CC3)[nH]c2c1,i
Cc1cccc(C(=O)N2CCC(Cc3nncn3CC3CC3)CC2)c1,i
CCN1C(=O)C(Cc2ccccc2OC)c2ccccc21 (stereo not given),i
O=C(c1cc(-c2ccc(F)cc2)n[nH]1)N1CC2CC(C1)[C@H]1CCCC(=O)N1C2 (stereo not given in full),i
CN(C)c1ccc(-c2ccnc(N[C@H]3CO[C@H]4[C@@H]3OC[C@H]4OC(=O)Nc3ccc(Oc4ccccc4)cc3)n2)cc1,i
CCc1cc(Nc2ccccc2OC)n2ncnc2n1,i
CC(C)CC(NC(=O)Cn1c(=O)c2c(ncn2C)n(C)c1=O)c1ccccc1 (stereo not given),i
O=C(Cc1n[nH]c(=O)c2ccccc12)OCC(=O)N1CCCC1=O,i
CN(Cc1ccsc1)C(=O)CC1C=CCC1 (stereo not given),i
c1cn(-c2ccc3cn[nH]c3c2)c(-c2cc3n(n2)CCCNC3)n1,i
COc1cc(OC)cc(C(=O)NCC2CCCN(C/C=C/c3ccccc3OC)C2)c1 (stereo not given),i
COCC(=O)Nc1ccc(-c2noc([C@@H]3CCCN3Cc3cc4ccccc4o3)n2)cn1,32µM*
CCN(CC)C(=O)CN(C)C(=O)c1cc2cc(Cl)ccc2nc1C,i
O=C1c2cc(N3CCOCC3)nc(-c3cnc4[nH]ccc4c3)c2CN1CC1CC1,13µM*
CN(C)C(=O)c1cc(C(C)(C)C)c2cccn2n1,i
COc1cc(-c2cc3c(nc2OC)nc(CC2CC2)n3C)ccn1,40µM*
COc1cccc2cc(C(=O)N(Cc3ccccc3)Cc3ccccc3)c(=O)oc12,i
O=C1CC2(CCN(C(=O)c3ccc4c(c3)OCO4)CC2)Oc2ccccc21,25µM*
CCCCNC(=O)c1cccc(NC(=O)Cc2ccccc2)c1,i
CCc1ccc(NC(=O)c2cc3ccccn3n2)cc1,i[11.5 µM]
CC(=O)N1CCC(N2C[C@H](O)C[C@H]2c2nc(-c3cnccn3)no2)CC1,i
SMILES,KDM5B inhibitor
CCc1ccc(N2CC(c3noc(-c4cc(OC)c(OC)c(OC)c4)n3)CC2=O)cc1 (stereo not given),32µM*
COc1ccc(-c2ccnc3nc(Cc4ccc(F)cc4)nn23)cc1OC,28µM*
CC(C)C(=O)Nc1ccc2c(c1)nc1n2CCOC1,i
O=C1CC2(CCN(CC3CC3)CC2)Oc2ccccc21,32µM*
COc1ccc2c(c1)c(CN1CCc3nn(C)c(=O)n3CC1)cn2C,32µM*
O=C1/C(=C/c2cccc(O)c2)C(c2ccccc2)Oc2ccccc21 (stereo not given),i
Fc1ccccc1-c1noc(-c2nc(-c3ccncc3)no2)n1,i
O=C(c1ccccc1)N1CCC(N2CCNC2=O)CC1,i
COCCNC(=O)c1cc(-c2ccco2)nc2ccccc12,i
CC(c1ccc(F)cc1)N(C)C(=O)c1ccc(S(=O)(=O)N(C)C)cc1 (stereo not given),i
CN(Cc1ccco1)C(=O)c1cccc(S(=O)(=O)N2CCCCC2)c1,i
CCc1cccc(C)c1NC(=O)COC(=O)c1cc(C)nc2ccccc12,i
Cc1ccc(NC(=O)CSc2nc(=O)[nH]c3c2CCCC3)cc1,i
O=C(NCc1cccs1)c1nc(-c2cccnc2)c2ccccn12,i
COC(=O)c1sc(=S)n(-c2cccc(C(F)(F)F)c2)c1N,i
Cn1c(SCc2coc(-c3cccs3)n2)nnc1-c1ccccc1,i
CN(C(=O)c1ccc2ccccc2n1)C1CCN(Cc2ccncc2)CC1,i
O=C1[C@@H]2C[C@@H](CN2C2COC2)Oc2ccccc2N1Cc1ccc(OC(F)(F)F)cc1,i
CCCNc1nc2c(c(=O)n(C)c(=O)n2C)n1Cc1ccc(Br)cc1,i
CCCc1cc(=O)[nH]c(SCc2nc(-c3ccc(OC)cc3OC)no2)n1,i
O=C(COc1ccccc1)N[C@H]1[C@H](O)[C@H](O)C[C@@H]1c1ccc(N2CCOCC2)nc1,32µM*
CS(=O)(=O)c1cnc(NC2CCCC2)nc1C1CCCNC1 (stereo not given),i
CC(C)C(=O)N1Cc2ccccc2CC2(CCCCN2CC2CCOCC2)C1 (stereo not given),i
COCCN1CCCC2(CCN(c3nc(OC)cc(OC)n3)C2)C1=O (stereo not given),i
O=C(Cn1c(=O)c2c(ncn2Cc2ccccc2)n(Cc2ccccc2)c1=O)NCCc1ccccc1,i
SMILES,KDM5B inhibitor
CCCOc1ccc(NC(=O)C(C)Oc2ccc(C)c(C)c2)c2cccnc12 (stereo not given),i
COC(=O)/C=C/c1ccc(OCc2ccc(Br)cc2)c(OC)c1,i
CCN1C(=O)COc2ccc(-c3nc(NC(=O)c4cccnc4)sc3C)cc21,i
O=C(c1cccnc1)N1CCCC2(C1)C(=NC1CCCC1)NC(=O)N2c1cc(F)cc(F)c1 (stereo not given),i
CC(C)OC(=O)C1=C(N)Oc2c(oc(CO)cc2=O)C1c1ccc(F)cc1F (stereo not given),i
COc1cc(-c2ccnc3nc(-c4ccco4)nn23)cc(OC)c1OC,25µM*
COc1ccc(CNC(=O)c2nc3nc(-c4ccccc4)c(Cl)cc3n2C)cc1OC,35µM*
Cc1oc2ncn(C)c(=O)c2c1C(=O)N1CCN(c2ccccc2F)CC1,i
CC(=O)NNC(=S)Nc1ccccc1Cl,i
Cc1ccc(-c2cc(C(=O)N3CCC(Cc4nncn4C(C)C)CC3)c3ccccc3n2)cc1C,28µM*
CC(C)(C)c1cc(C(=O)NCc2ccc(F)cc2)nn2cccc12,i
Cc1ccccc1Cn1c(=O)n(CCC(=O)NCCc2ccc(Cl)cc2)c(=O)c2sccc21,i
Cc1ccc(-c2nc3scc(CCNC(=O)Cc4ccc(Cl)cc4)n3n2)cc1,i
Cc1cc(C(=O)NCCc2ccccn2)sc1C,i
COC(=O)c1cccc(S(=O)(=O)Nc2ccc(Cl)c3cccnc23)c1,i
CC1CCN(C(=O)c2cc(-c3ccncc3)nc3ccccc23)CC1,i
COc1ccc(C2CC(=O)C3=C(C2)OC(N)=C(C#N)C3c2cccc(Br)c2)cc1 (stereo not given),i
O=c1c2nccnc2nc(SCc2cccc(F)c2)n1Cc1ccc2c(c1)OCO2,i
CCC(C)NC(=O)c1cc(SC)ccc1C (stereo not given),i
CC(=O)N1CCC(N2CCC[C@H]2c2nc(-c3ccnc(N4CCC(C(N)=O)CC4)c3)no2)CC1,22µM*
Cc1c(C(=O)C(=O)Nc2ccc(C(C)C)cc2)c2ccccc2n1C,i
N#Cc1ccc(OC(=O)c2occc2COc2ccccc2)cc1,i
Cn1nnnc1C1CCCN(C(=O)c2ccccc2)C1 (stereo not given),i
COc1cccc(CN2C[C@@H](CO)[C@H](C3CCN(C(C)=O)CC3)C2)c1,i
Nc1nc2c(s1)C(c1ccc(F)cc1F)CC(=O)N2 (stereo not given),32µM*
Cc1ncc(C(=O)N[C@H]2CC[C@H]2NC2CCCC2)c(-c2ccccc2)n1,i
CCCc1nc(C#N)c(N2CCN(c3cccc(Cl)c3)CC2)o1,i
COc1cc(NC(=O)Cn2c(N3CCN(c4ccccc4)CC3)nc(C)cc2=O)cc(OC)c1,i
